Several values for one entry are separate records, joined by “and”; a condition that tells them apart may be missing. Equal values may be shown once. Out of some 5,500 compounds screened, about 2,000 (36%) were called active. Inconclusive results (about 18%) are left out. Rule as the data show it: active = normalized growth mostly below about 0.91 (no sharp cut-off); inconclusive = no clear call, values can overlap the other calls; inactive = mostly above about 0.92. Some of the results follow.
Experiment: chemical genetic growth profiling, strain panel (AID 1159580);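 also: tested at 20 µM; growth read once vehicle control cultures reached saturation at 30 °C; 1 = growth at the plate median or of vehicle wells; lower values mean less growth of the strain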
Settings: growth OD
[1] = S. cerevisiae deletion strains, locus YAL013W, strain DEP1, active compounds read low
[2] = S. cerevisiae deletion strains, locus YHR030C, strain SLT2, active compounds read low
[3] = S. cerevisiae deletion strains, locus YHR079C, strain IRE1, active compounds read low
[4] = S. cerevisiae deletion strains, locus YJL095W, strain BCK1, active compounds read low
[5] = S. cerevisiae deletion strains, locus YJR066W, strain TOR1, active compounds read low
[6] = S. cerevisiae deletion strains, locus YLR113W, strain HOG1, active compounds read low
[7] = S. cerevisiae deletion strains, locus YNL183C, strain NPR1, active compounds read low
[8] = S. cerevisiae deletion strains, locus YOR231W, strain MKK1, active compounds read low
[9] = S. cerevisiae deletion strains, locus YPL256C, strain CLN2, active compounds read low

Measured: normalized growth

COc1ccc(C(=O)O)c(O)c1OC
inactive: [1] 1.05 | S. cerevisiae deletion strains, locus YBR021W, strain FUR4, active compounds read low 1.03 | S. cerevisiae deletion strains, locus YBR229C, strain ROT2, active compounds read low 1.02 | S. cerevisiae deletion strains, locus YCL029C, strain bik1, active compounds read low 0.992 | S. cerevisiae deletion strains, locus YDL035C, strain GPR1, active compounds read low 1.04 | S. cerevisiae deletion strains, locus YDL074C, strain BRE1, active compounds read low 1.04 | S. cerevisiae deletion strains, locus YDL101C, strain DUN1, active compounds read low 1.01 | S. cerevisiae deletion strains, locus YDL134C, strain PPH21, active compounds read low 1.02 | S. cerevisiae deletion strains, locus YDL185W, strain tfp1, active compounds read low 0.999 | S. cerevisiae deletion strains, locus YDL192W, strain arf1, active compounds read low 0.984 | S. cerevisiae deletion strains, locus YDR101C, strain arx1, active compounds read low 0.985 | S. cerevisiae deletion strains, locus YDR150W, strain NUM1, active compounds read low 1.01 | S. cerevisiae deletion strains, locus YDR162C, strain NBP2, active compounds read low 1.03 | S. cerevisiae deletion strains, locus YDR318W, strain mcm21, active compounds read low 0.988 | S. cerevisiae deletion strains, locus YDR388W, active compounds read low 0.988 | S. cerevisiae deletion strains, locus YDR502C, strain sam2, active compounds read low 0.994 | S. cerevisiae deletion strains, locus YEL061C, strain CIN8, active compounds read low 1.01 | S. cerevisiae deletion strains, locus YER110C, active compounds read low 0.987 | S. cerevisiae deletion strains, locus YER155C, strain BEM2, active compounds read low 1.01 | S. cerevisiae deletion strains, locus YER167W, strain BCK2, active compounds read low 1.02 | S. cerevisiae deletion strains, locus YGL078C, strain dbp3, active compounds read low 0.999 | S. cerevisiae deletion strains, locus YGL086W, strain mad1, active compounds read low 0.994 | S. cerevisiae deletion strains, locus YGL248W, strain PDE1, active compounds read low 1.02 | S. cerevisiae deletion strains, locus YGR078C, strain PAC10, active compounds read low 1.04 | S. cerevisiae deletion strains, locus YGR135W, strain pre9, active compounds read low 1 | S. cerevisiae deletion strains, locus YGR252W, strain gcn5, active compounds read low 1.06 | [2] 1.01 and 1 | S. cerevisiae deletion strains, locus YHR079C, strain IRE1 (second series), active compounds read low 0.986 | [3] 0.996 | S. cerevisiae deletion strains, locus YHR094C, strain hxt1, active compounds read low 0.987 | S. cerevisiae deletion strains, locus YHR129C, strain ARP1, active compounds read low 1.01 | S. cerevisiae deletion strains, locus YHR200W, strain rpn10, active compounds read low 0.997 | S. cerevisiae deletion strains, locus YIL066C, strain RNR3, active compounds read low 1.03 | S. cerevisiae deletion strains, locus YIL073C, strain SPO22, active compounds read low 1.02 | S. cerevisiae deletion strains, locus YIL125W, strain kgd1, active compounds read low 0.988 | S. cerevisiae deletion strains, locus YIR030C, strain dcg1, active compounds read low 0.996 | [4] 1.04 and 1.01 | S. cerevisiae deletion strains, locus YJL134W, strain LCB3, active compounds read low 1.01 | S. cerevisiae deletion strains, locus YJL168C, strain set2, active compounds read low 0.997 | S. cerevisiae deletion strains, locus YJL187C, strain SWE1 (second series), active compounds read low 1.01 | S. cerevisiae deletion strains, locus YJR043C, strain POL32, active compounds read low 1.05 | [5] 0.938 | S. cerevisiae deletion strains, locus YKL009W, strain mrt4, active compounds read low 1.01 | S. cerevisiae deletion strains, locus YKL068W, active compounds read low 0.989 | S. cerevisiae deletion strains, locus YKL085W, strain MDH1 (second series), active compounds read low 0.996 | S. cerevisiae deletion strains, locus YKL085W, strain MDH1, active compounds read low 0.996 | S. cerevisiae deletion strains, locus YKL190W, strain CNB1, active compounds read low 1.01 | S. cerevisiae deletion strains, locus YKR001C, strain vps1, active compounds read low 0.97 | S. cerevisiae deletion strains, locus YLR039C, strain RIC1, active compounds read low 1.09 | S. cerevisiae deletion strains, locus YLR058C, strain SHM2, active compounds read low 1.01 | S. cerevisiae deletion strains, locus YLR102C, strain apc9, active compounds read low 0.996 | [6] 1 | S. cerevisiae deletion strains, locus YLR262C, strain YPT6, active compounds read low 1.12 | S. cerevisiae deletion strains, locus YLR268W, strain sec22, active compounds read low 0.996 | S. cerevisiae deletion strains, locus YLR330W, strain CHS5, active compounds read low 1.01 | S. cerevisiae deletion strains, locus YLR342W, strain FKS1 (second series), active compounds read low 1.01 | S. cerevisiae deletion strains, locus YLR371W, strain rom2, active compounds read low 0.981 | S. cerevisiae deletion strains, locus YLR418C, strain cdc73, active compounds read low 1.04 | S. cerevisiae deletion strains, locus YML016C, strain PPZ1, active compounds read low 1.01 | S. cerevisiae deletion strains, locus YML032C, strain rad52, active compounds read low 1 | S. cerevisiae deletion strains, locus YML124C, strain tub3, active compounds read low 0.997 | S. cerevisiae deletion strains, locus YMR078C, strain ctf18, active compounds read low 0.998 | S. cerevisiae deletion strains, locus YMR223W, strain ubp8, active compounds read low 0.996 | S. cerevisiae deletion strains, locus YMR307W, strain GAS1, active compounds read low 1.22 | S. cerevisiae deletion strains, locus YNL067W, strain RPL9B, active compounds read low 1.02 | S. cerevisiae deletion strains, locus YNL128W, strain TEP1, active compounds read low 1.01 | S. cerevisiae deletion strains, locus YNL153C, strain GIM3, active compounds read low 1.01 | [7] 0.938 | S. cerevisiae deletion strains, locus YNL233W, strain BNI4, active compounds read low 1.02 | S. cerevisiae deletion strains, locus YNL250W, strain rad50, active compounds read low 0.991 | S. cerevisiae deletion strains, locus YNL271C, strain bni1, active compounds read low 0.995 | S. cerevisiae deletion strains, locus YNL298W, strain CLA4, active compounds read low 1.01 | S. cerevisiae deletion strains, locus YNL307C, strain MCK1, active compounds read low 0.988 | S. cerevisiae deletion strains, locus YNR052C, strain pop2, active compounds read low 0.981 | S. cerevisiae deletion strains, locus YOL012C, strain htz1 0.918 | S. cerevisiae deletion strains, locus YOL147C, strain pex11, active compounds read low 0.988 | S. cerevisiae deletion strains, locus YOR061W, strain CKA2, active compounds read low 1.01 | S. cerevisiae deletion strains, locus YOR069W, strain VPS5, active compounds read low 1.01 | S. cerevisiae deletion strains, locus YOR136W, strain idh2, active compounds read low 0.991 | S. cerevisiae deletion strains, locus YOR144C, strain elg1, active compounds read low 0.991 | S. cerevisiae deletion strains, locus YOR184W, strain ser1, active compounds read low 0.998 | [8] 1 | S. cerevisiae deletion strains, locus YOR316C, strain cot1, active compounds read low 0.992 | [9] 1.02 | S. cerevisiae deletion strains, locus YPR119W, strain clb2, active compounds read low 0.993 | S. cerevisiae deletion strains, locus YPR141C, strain kar3, active compounds read low 0.989 | S. cerevisiae deletion strains, locus YPR163C, strain tif3, active compounds read low 0.984 | S. cerevisiae deletion strains, locus YPR167C, strain met16, active compounds read low 0.99 | S. cerevisiae deletion strains, strain wtn01, active compounds read low 0.983 | S. cerevisiae strains, strain wild type, active compounds read low 1.01

CCN(CC)C(=O)c1ccc(O)c(OC)c1
inactive: [1] 1.01 | S. cerevisiae deletion strains, locus YAL040C, strain CLN3, active compounds read low 1.05 | S. cerevisiae deletion strains, locus YCL061C, strain MRC1 (second series), active compounds read low 1 | S. cerevisiae deletion strains, locus YDR363W, strain ESC2, active compounds read low 1.01 | S. cerevisiae deletion strains, locus YER002W, strain NOP16, active compounds read low 1.03 | [2] 0.964 | [3] 0.997 | [4] 1 | [5] 0.957 | [6] 0.99 | S. cerevisiae deletion strains, locus YNL175C, strain NOP13, active compounds read low 1.01 | [7] 0.938 | S. cerevisiae deletion strains, locus YNL197C, strain WHI3, active compounds read low 0.999 | S. cerevisiae deletion strains, locus YNL224C, strain SQS1, active compounds read low 1.01 | S. cerevisiae deletion strains, locus YNL322C, strain KRE1, active compounds read low 1.03 | S. cerevisiae deletion strains, locus YOR083W, strain WHI5 (second series), active compounds read low 1.01 | [8] 0.985 | [9] 0.975

— PubChem BioAssay AID1159580 (chemical genetic matrix, 2015)
